Entries with a potency or affinity are not part of this list. Records with an inconclusive call do not appear. The source made the active and inactive calls. How the calls were made is not given here.
Experiment: HepG2 cell cytotoxicity, dose response, cytotoxicity control, plate reader, dry powder samples (AID 1159569)
Details: HepG2 cytotoxicity counterscreen; series mostly up to 50 µM

| SMILES | outcome |
| --- | --- |
| COc1cccc(C#Cc2ccc([C@H]3[C@@H](CO)N(C(=O)c4ccccn4)[C@H]3C#N)cc2)c1 | inactive |
| COc1ccc2c3c([nH]c2c1)[C@H](CO)N(C(=O)C1CCOCC1)CC31CCN(Cc2nccs2)CC1 | inactive |
| O=C(Nc1ccccc1)N1CCCCN2[C@@H](CO)[C@H](c3ccc(C#Cc4cccnc4)cc3)[C@@H]2C1 | inactive |
| COc1ccc(NC(=O)N(C)C[C@@H]2Oc3cc(-c4ccc(C)cc4)ccc3S(=O)(=O)N([C@H](C)CO)C[C@@H]2C)cc1 | inactive |
| COc1ccc(-c2ccccc2[C@H]2[C@@H](C#N)N(C(=O)C3CCCCC3)[C@H]2CO)cc1 | inactive |
| COc1ccc(C#Cc2ccc3c(c2)O[C@@H](CN(C)S(=O)(=O)c2ccccc2F)[C@@H](C)CN([C@H](C)CO)S3(=O)=O)cc1 | inactive |
| C[C@@H]1CN([C@H](C)CO)C(=O)c2cc(C#CCc3ccccc3)cnc2O[C@H]1CN(C)C(=O)C1CCC1 | inactive |
| CCCNC(=O)N1[C@H](C#N)[C@H](c2ccc(C#Cc3cccc(F)c3)cc2)[C@H]1CO | inactive |
| C[C@@H]1CN([C@H](C)CO)C(=O)c2cc(NC(=O)Nc3ccc(C(F)(F)F)cc3)ccc2O[C@H]1CN(C)C(=O)Nc1cccc2ccccc12 | inactive |
| COc1cccc(C#Cc2cnc3c(c2)C(=O)N([C@@H](C)CO)C[C@H](C)[C@@H](CN(C)C(=O)C2CCCCC2)O3)c1 | inactive |
| O=C(c1ccc(F)cc1)N1CC(=O)N2[C@H](C1)[C@@H](c1ccc(-c3cccnc3)cc1)[C@@H]2CO | inactive |
| CC(C)(C)S(=O)N1Cc2cc(C(=O)NCc3ccc4c(c3)OCO4)nc(-c3cccc(-c4cc5ccccc5o4)c3)c2[C@H]1CCO (stereo partly specified) | inactive |
| COCC#Cc1ccc(CC[C@H]2O[C@H]3CC[C@H](CO)O[C@H]3C[C@@H]2n2cc(C3CC3)nn2)cc1 | inactive |
| C/C=C/c1ccc2c(c1)[C@H]1[C@H](CCN1S(=O)(=O)c1ccccc1C)[C@@H](CO)N2 | inactive |
| COc1ccc(NC(=O)N2CCCCN3[C@H](CO)[C@H](c4ccc(C#Cc5ccccn5)cc4)[C@@H]3C2)cc1 | inactive |
| CO[C@@H]1CN(C)C(=O)c2ccc(NC(=O)Nc3ccccc3F)cc2OC[C@@H](C)N(Cc2ccccc2F)C[C@H]1C | inactive |

| SMILES | outcome |
| --- | --- |
| COc1ccc(C#Cc2ccc3c(c2)O[C@H](CN(C)C(=O)Nc2cccc(OC)c2)[C@H](C)CN([C@@H](C)CO)S3(=O)=O)cc1 | inactive |
| CO[C@@H]1CN(C)C(=O)c2ccc(NC(=O)Nc3ccccc3F)cc2OC[C@@H](C)N(CCC(F)(F)F)C[C@H]1C | inactive |
| COc1ccc(NC(=O)N2CCCCN3[C@@H](CO)[C@H](c4ccc(C#Cc5ccccn5)cc4)[C@@H]3C2)cc1 | inactive |
| O=C(Nc1ccccc1F)N1CCCCN2[C@@H](CO)[C@H](c3ccc(C#Cc4cccnc4)cc3)[C@@H]2C1 | inactive |
| C[C@H]1CN([C@@H](C)CO)C(=O)c2cc(NC(=O)Nc3ccc(C(F)(F)F)cc3)ccc2O[C@@H]1CN(C)C(=O)Nc1cccc2ccccc12 | inactive |
| C[C@H]1CN([C@@H](C)CO)C(=O)c2c(c3ccccc3n2C)-c2ccccc2CO[C@@H]1CN(C)S(=O)(=O)c1ccc(F)cc1 | inactive |
| C[C@H](CO)N1C[C@H](C)[C@H](CN(C)S(=O)(=O)c2ccc([N+](=O)[O-])cc2)OCc2ccccc2-c2c(n(C)c3ccccc23)C1=O | inactive |
| C[C@@H]1CN([C@@H](C)CO)C(=O)c2cccc(NC(=O)c3nc4ccccc4s3)c2O[C@H]1CN(C)C(=O)Nc1ccc2c(c1)OCO2 | inactive |
| COc1ccc2c3c(n(C)c2c1)[C@@H](CO)N(C(=O)C1CCC1)CC31CN(C(=O)Nc2cccc(F)c2)C1 | inactive |
| C[C@H]1CN([C@@H](C)CO)C(=O)c2c(c3ccccc3n2C)-c2ccccc2CO[C@@H]1CN(C)C(=O)Nc1cccc(C(F)(F)F)c1 | inactive |
| COc1ccc2c3c(n(C)c2c1)[C@@H](CO)N(C(=O)c1ccccc1)CC31CCN(C(=O)c2ccccc2)CC1 | inactive |
| CCCc1cn(CC[C@@H]2CC[C@H](NS(=O)(=O)c3ccc(-c4ccccc4)cc3)[C@H](CO)O2)nn1 | inactive |
| OC[C@H]1[C@H](c2ccccc2)C2(CN(Cc3ccccc3F)C2)N1Cc1ccccc1F | inactive |
| C[C@@H]1CN([C@H](C)CO)C(=O)c2cc(/C=C/c3ccccc3)cnc2O[C@H]1CN(C)C(=O)NC1CCCCC1 | inactive |
| COc1ccc(C#Cc2ccc3c(c2)O[C@@H](CN(C)C(=O)Nc2cccc(OC)c2)[C@@H](C)CN([C@H](C)CO)S3(=O)=O)cc1 | inactive |

From PubChem BioAssay AID1159569 (Broad Institute, 2015)
